Measurements as given in PubChem BioAssay (Tox21).
Values without a mark were called inactive. Active and inactive are the calls of the source. Calls come from the whole dose curve; as a rule, active = well fitted curve in the direction sought with a large enough effect in the repeat runs; inconclusive = weak or mixed curves; inactive = flat fitted curve, though single readings scatter.

Assay: qHTS assay to test for compound auto fluorescence at 590 nm (red) in HepG2 cells (AID 720674)
Details: HepG2 autofluorescence, red 540/590 nm, 1 h; series mostly up to 91.3 µM; fluorescence, relative to Rose Bengal: at the top concentration
Source text: U.S. Tox21 Program National Center for Advancing Translational Sciences [NCATS] NIH Chemical Genomics Center [NCGC] U.S. Environmental Protection Agency [EPA] National Institutes of Environmental Health Sciences [NIEHS] National Toxicology Program [NTP] U.S. Food and Drug Administration [FDA] Tox21 Assay Overview: Compound auto fluorescence often interferes with screening of the compound library against various biological targets and signaling pathways. Some of these compounds may have fluorophoric properties. Such properties may interfere with the assay outputs resulting in false positives and/or negatives. To decrease such complications and ensure the compound activities are relevant in terms of biological response, the Tox21 10K compound library was screened for auto fluorescence. From the fluorophores used as reporter signals in our screening assays, the auto fluorescence equivalencies of compounds against three fluorophores have been evaluated: Triamterene, Fluorescein and Rose Bengal sodium for blue, green and red fluorescence, respectively. The fluorescence intensities were measured using Excitation/Emission wavelengths at 405/460nm, 485/535nm and 540/590nm for blue, green and red labels, respectively. This assay includes the red fluorescence data.
Tox21 Assay Protocol Summary: 2,000 HepG2 cells in 5 uL of culture medium (MEM containing 10% FBS) per well were dispensed into black wall/clear bottom 1536-well plates using a Multidrop Combi Dispenser (ThermoFisher Scientific, Waltham, MA). The assay plates were incubated overnight at 37 C to allow cell attachment to the well bottom, followed by the transfer of 23 nL compound or DMSO vehicle by a pintool work station (Kalypsys , San Diego, CA). After the assay plates were incubated for 1 hr at 37 C and 5% CO2, fluorescence intensities in the assay plates were measured by an Envision (PerkinElmer, Shelton, CT) plate reader using three labels for measuring blue, green and red fluorescence at […] 460, 535 and 590 nm respectively.
% is set by controls: 0 for no effect and ±100 for the full control effect.

SMILES	fluorescence, relative to Rose Bengal	outcome
CCOP(=S)(Oc1ccc([N+](=O)[O-])cc1)c1ccccc1 (stereo not given)	0.123%	
CC1(C)CCC(Cc2ccc(Cl)cc2)C1(O)Cn1cncn1 (stereo not given)	0.0628%	
C=CC(C)=O	-0.0885%	
Clc1cc(Cl)c(Cl)c(Cl)c1	-0.186%	
O=C(NCc1cccnc1)Nc1ccc([N+](=O)[O-])cc1	0.0801%	
Clc1cccc2ccccc12	-0.0452%	
CCOc1ccc(C(C)(C)COCc2cccc(Oc3ccccc3)c2)cc1	0.0621%	
CO[C@@H]1[C@H](OC(=O)NC(=O)CCl)CC[C@]2(CO2)[C@H]1[C@@]1(C)O[C@@H]1CC=C(C)C	-0.229% [at 18.6 µM]	
NNC(=O)c1cccnc1	0.35%	
O=Cc1ccc(Cl)cc1Cl	0.229%	
ClCC(Br)CBr (stereo not given)	0.065%	
O=C(O)C(F)(F)C(F)(F)C(F)(F)C(F)(F)C(F)(F)C(F)(F)C(F)(F)C(F)(F)C(F)(F)C(F)(F)F	-0.0176%	
CCOP(=S)(OCC)SCSCC	-0.0138%	
O=C(O)C1(c2ccc3c(c2)OC[C@H](Cc2ccc(-c4ccccc4)cc2)[C@H]3O)CCCC1	0.0896%	
c1ccoc1	0.194%	
CC(C)(Cl)[N+](=O)[O-]	-0.21%	
O=[N+]([O-])c1ccc(F)c([N+](=O)[O-])c1		inactive
CC(C)=CCOc1c2occc2cc2ccc(=O)oc12	0.0105% [at 46 µM]	
C=CC[C@]1(O)CC[C@H]2[C@@H]3CCC4=CC(=O)CCC4=C3C=C[C@@]21C	-0.0419% [at 46 µM]	
C(=NC1CCCCC1)=NC1CCCCC1		inactive

SMILES	fluorescence, relative to Rose Bengal	outcome
CCC(C)(NC(=O)c1cc(Cl)c(C)c(Cl)c1)C(=O)CCl (stereo not given)	-0.306%	
Cc1cc(=O)[nH]o1	-0.0162% [at 95.7 µM]	
CCN(C)N=O	0.123%	
CCBr	0.0522% [at 95.7 µM]	
IC(I)=C(I)I	0.23%	
O=Cc1ccc2c(c1)OCO2	0.0463%	
CC[C@H]1C[C@H]2[C@@H]3CCC4=CC(=O)CC[C@@H]4[C@H]3CC[C@]2(C)[C@H]1O	0.251% [at 46 µM]	
CC(C)N(C(=O)COc1nnc(C(F)(F)F)s1)c1ccc(F)cc1	0.143%	
O=C1C(Cl)C(CCl)CN1c1cccc(C(F)(F)F)c1 (stereo not given)	-0.045%	
Nc1nc(N)nc(N)n1	0.202%	
COc1nn(C(=O)NS(=O)(=O)c2ccccc2OC(F)(F)F)c(=O)n1C	-0.0103%	
CCC(COC(=O)c1cc(OC)c(OC)c(OC)c1)(c1ccccc1)N(C)C (stereo not given)	0.46% [at 46 µM]	
O=C(CBr)OCc1ccccc1	0.0363%	
Cc1ccc(N)cc1C	-0.137%	
CN(N=O)c1ccc([N+](=O)[O-])cc1	0.148%	
Cl/C=C\C[N+]12CN3CN(CN(C3)C1)C2	-0.068%	
O=[N+]([O-])C(Br)(CO)CO		inactive
COc1nn(CSP(=S)(OC)OC)c(=O)s1	-0.543%	
COC(C)(C)CCC[C@H](C)C/C=C/C(C)=C/C(=O)OC(C)C	0.0944%	
II	0.268%	
